Only some compounds are listed: those with a hit (about 4.1% of all), similar ones and a draw of the others.
CHT inh: inhibits the human high affinity choline transporter | CHT-expressing cells, membrane potential dye, choline response; active compounds read low | B-score at 10 µM | 310,000 compounds, 0.86% hits | AID 488975;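 active means B-score over 3 SD under the library average, and starting fluorescence ratio not unusually high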;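 further: choline stimulus applied at its EC90 after an EC20 pre-addition; B-score computed on integrated fluorescence ratio after choline addition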
MEKK3 PB1 HTS: modulators (inhibitors or enhancers) of MEK5 binding to human MEKK3 PB1 domain; Q99759; bead-based flow cytometry, Alexa488-MEK5 binding to MEKK3; actives lie on both sides; 0 = blocked by unlabeled MEK5, 100 = vehicle; binding response (% of control), % at 10 µM; 290,000 compounds, 1.4% hits; AID 1529;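 active means binding response more than 3 SD above or below the average of its plate-row segment, actives on both sides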;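 further: Alexa488 bead fluorescence after subtracting the streptavidin-only scavenger bead signal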
Target sequence (Q99759 whole entry, looked up, the tested form may be a part): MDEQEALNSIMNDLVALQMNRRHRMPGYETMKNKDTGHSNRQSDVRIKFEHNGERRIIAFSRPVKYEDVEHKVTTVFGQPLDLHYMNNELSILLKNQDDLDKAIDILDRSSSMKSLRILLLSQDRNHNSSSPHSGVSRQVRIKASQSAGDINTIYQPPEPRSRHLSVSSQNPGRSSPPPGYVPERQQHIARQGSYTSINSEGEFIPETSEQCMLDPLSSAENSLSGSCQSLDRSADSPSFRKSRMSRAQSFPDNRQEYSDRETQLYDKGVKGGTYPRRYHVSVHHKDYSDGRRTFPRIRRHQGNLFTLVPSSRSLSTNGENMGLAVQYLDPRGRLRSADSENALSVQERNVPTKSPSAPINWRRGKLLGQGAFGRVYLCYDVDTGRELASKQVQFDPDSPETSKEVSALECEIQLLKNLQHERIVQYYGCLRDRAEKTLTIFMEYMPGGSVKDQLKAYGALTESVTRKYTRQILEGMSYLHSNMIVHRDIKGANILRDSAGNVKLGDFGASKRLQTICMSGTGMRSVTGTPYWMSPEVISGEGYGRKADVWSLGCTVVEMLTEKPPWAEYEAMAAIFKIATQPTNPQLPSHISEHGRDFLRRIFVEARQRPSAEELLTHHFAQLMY
Mot1-301 SUMO: SUMOylation pathway inhibition by Mot1-301 growth rescue. S. cerevisiae Mot1-301 growth rescue, ATP luminescence, 38.5C; percent above DMSO median, 100 means doubled. 320,000 compounds, 1% hits. growth rescue, % at 18.8 µM. AID 2716;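 active means every valid replicate shows activation above 250% relative to neutral control wells; inactive means the rest, any valid replicate at or below 250%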
MEKK2 WT-MEK5: raises or lowers MEK5 binding to wildtype human MEKK2 PB1 domain. bead flow cytometry, Alexa488-MEK5 binding to MEKK2 WT; actives lie on both sides. binding response (% of control), % at 10 µM. 290,000 compounds, 1.1% hits. AID 1531; in the data active means binding response below about 67% or above about 130%
CHT PAM: allosteric activators of human choline transporter CHT; CHT-expressing cells, membrane potential dye, choline EC20; active compounds read high; LV-AA mutant CHT in HEK293 cells; 310,000 compounds, 0.49% hits; B-score at 10 µM; AID 488977;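 active means initial fluorescence not abnormally high and integrated response B-score, plate-corrected, over 3 SD above library mean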
MEKK2mut PB1 HTS: signal of MEK5 binding to mutant human MEKK2 PB1 domain; 290,000 compounds, 0.35% hits; AID 1530; bead flow cytometry, Alexa488-MEK5 binding to MEKK2 mutant; percent response, % at 10 µM; in the data active means percent response above about 24%, passing the limit was not always enough
MEKK2wt confirm: raises or lowers MEK5 binding to wildtype human MEKK2, retest; shares compounds with MEKK3 PB1 HTS; 5,900 compounds, 2.4% hits; binding response (% of control), % at 10 µM; bead flow cytometry, Alexa488-MEK5 binding to MEKK2 WT; actives lie on both sides; in the data active means binding response below about 16% or above about 210%; inactive means in between
MEKK2mut confirm: signal of MEK5 binding to mutant human MEKK2, retest; 5,900 compounds, 2% hits; percent response, % at 10 µM; shares compounds with MEKK3 PB1 HTS; bead flow cytometry, Alexa488-MEK5 binding to MEKK2 mutant; AID 1893; in the data active means percent response mostly above about 71%, no sharp cut-off; inactive means mostly below about 38%;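 further: higher means compound restores mutant binding toward wildtype level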
MEKK3 confirm: MEKK3-MEK5 PB1 inhibition, single concentration confirmation; shares compounds with MEKK3 PB1 HTS; bead flow cytometry, Alexa488-MEK5 binding to MEKK3; active compounds read low; binding response (% of control), % at 10 µM; 5,900 compounds, 1.8% hits; AID 1894;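 active means binding response below 72% of control, or above a set upper limit, though filed actives all read lower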;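 further: lower values mean stronger disruption of MEK5 binding to MEKK3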
Numbers stand for hits; i = inactive; nt = not tested or not shown; [ ] = dose if it differs, or a comment.

SMILES | CHT inh | MEKK3 PB1 HTS | Mot1-301 SUMO | MEKK2 WT-MEK5 | CHT PAM | MEKK2mut PB1 HTS | MEKK2wt confirm | MEKK2mut confirm | MEKK3 confirm
Oc1ccc(/C=N/N=C(c2ccccc2)c2ccccc2)c(O)c1O | i | i | i | i | i | i | nt | nt | nt
O=C1C2CC=C(Cl)CC2C(=O)N1CCCCCCN1C(=O)C2CC=C(Cl)CC2C1=O (centres undefined) | i | i | i | i | i | i | nt | nt | nt
O=C(C[n+]1cc(-c2ccccc2)n2c1CCC2)Nc1nc(-c2ccc(F)cc2)cs1 | i | i | i | 181.0 | i | i | i | i | i
Cc1csc(SCc2ccc(C(=O)O)cc2)n1 | i | i | i | i | i | i | nt | nt | nt
O=C(CSc1nc(-c2ccccc2)c(-c2ccccc2)[nH]1)NCC1CCCO1 (centres undefined) | i | i | i | 54[inhibitor] | i | i | i | i | i
CCC1(c2ccc(F)cc2)NC(=O)N(CC(=O)N2CCN(S(=O)(=O)c3ccc(C)cc3)CC2)C1=O (centres undefined) | i | nt | i | nt | i | nt | nt | nt | nt
Cn1nc(-c2ccc(Cl)cc2)c2cc(C(=O)NCCCN3CCCC3)sc21 | i | i | i | 201 | i | i | i | i | i
COc1cccc(Nc2c3c(nc4c(-c5ccccc5)c(C)nn24)CCC3)c1 | i | 132.0 | nt | i | i | i | i | i | 56.0
CCN(CC)c1ccc(C=Nc2ccc(C)cc2)c(O)c1 | i | i | i | 69.0[inhibitor] | i | i | i | i | i
CCCn1c(SCC(=O)N2c3ccccc3Sc3ccccc32)nc2ccccc21 | i | 150 | i | i | i | i | i | i | i
Cc1c(CCOC(=O)C2C3CC4CC(C3)CC2C4)sc[n+]1CC(=O)c1ccc(Br)cc1 (centres undefined) | i | i | i | 157 | i | i | i | i | i
O=C(CSc1nncs1)Nc1ccc(Cl)cn1 | i | i | i | i | i | i | nt | nt | nt
CCOC(=O)c1c(NC(=O)CN2CCN(C)CC2)sc(C(=O)Nc2ccccc2)c1C | i | i | i | i | i | i | nt | nt | nt
Cc1cc(C)cc(N(CCC#N)C(=O)COC(=O)c2ccc(OCc3c(C)noc3C)cc2)c1 | i | nt | i | nt | i | nt | nt | nt | nt
COc1ccc(S(=O)(=O)N2CCC(C(=O)N3CCCCC3)CC2)cc1OC | i | 130.0 | i | i | i | i | i | i | i
CCOc1ccc(-c2cnc(NCc3cccc4ccccc34)n2CCOC)cc1 | i | i | i | 192.0 | i | i | i | i | i
CC(C)C[C@H](NC(=O)N1c2ccccc2NC(=O)[C@@H]1C(C)C)C(=O)N[C@@H](Cc1ccccc1)C(=O)O | i | i | i | i | i | i | nt | nt | nt
COc1cc(C2NC(=S)NC3=C2CCc2ccccc23)cc(OC)c1OC (centres undefined) | i | 142 | i | i | i | i | i | i | i
COc1ccc(/C=N/Nc2cc(C)nc3ccccc23)cc1 | i | i | i | 228 | i | 43 | i | i | i
O=S(Cc1ccc(Cl)cc1)c1ncc(CO)n1Cc1ccccc1 (centres undefined) | i | i | i | i | i | i | nt | nt | nt
CC(OC(=O)c1ccco1)C(=O)Nc1ncc(Cl)cc1Cl (centres undefined) | nt | nt | i | nt | nt | nt | nt | nt | nt
C/C(=C\c1ccc(C)o1)C(=O)c1c(C)cc(C)[nH]c1=O | i | i | i | i | i | i | nt | nt | nt
O=C(Nc1ccc(OCc2ccccc2)cc1)c1ccccc1 | i | i | i | i | i | i | nt | nt | nt
Cc1nc(Cl)c(C(=O)NCc2ccccc2)c(C)c1[N+](=O)[O-] | i | i | i | i | i | i | nt | nt | nt
O=C(CCc1ccc(S(=O)(=O)N2CCOCC2)cc1)Nc1ccc(F)c(F)c1F | nt | nt | i | nt | nt | nt | nt | nt | nt
SMILES | CHT inh | MEKK3 PB1 HTS | Mot1-301 SUMO | MEKK2 WT-MEK5 | CHT PAM | MEKK2mut PB1 HTS | MEKK2wt confirm | MEKK2mut confirm | MEKK3 confirm
COC(=O)c1ccsc1NS(=O)(=O)c1ccccc1 | i | i | i | i | i | i | nt | nt | nt
O=C(Nc1ccccc1)N(C1=NCCCCS1)c1ccccc1 | i | i | i | i | i | i | nt | nt | nt
COc1ccc(CC(=O)Nc2cccc(S(=O)(=O)N3CCOCC3)c2)cc1OC | nt | nt | i | nt | nt | nt | nt | nt | nt
CCOC(=O)c1c(N)sc2c1CCCC2 | i | 52[inhibitor] | i | i | i | i | i | i | i
CCCCCC(=O)Nc1ccc(C(=O)COC(=O)CN2C(=O)NC3(CCCC3)C2=O)cc1 | i | nt | i | nt | i | nt | nt | nt | nt
COc1ccc(OCC(=O)N(Cc2ccco2)C2CCS(=O)(=O)C2)cc1 (centres undefined) | i | i | i | i | i | i | nt | nt | nt
COc1ccc(/C=N/Nc2ccc(C(F)(F)F)cc2[N+](=O)[O-])cc1O | i | 131.0 | i | i | i | i | i | i | i
COc1ncnc2c1sc1nc(-c3ccccc3)c3c(c12)CCCC3 | i | 146.0 | i | i | i | i | i | i | i
CC(C)(C)NC(=O)COc1coc(CN2CCN(C(=O)c3ccco3)CC2)cc1=O | i | nt | i | nt | i | nt | nt | nt | nt
COc1ccc(NC(=O)COC(=O)c2c3c(nc4ccccc24)CCCC3)cc1 | i | i | i | i | i | i | nt | nt | nt
CCCC[C@@H](CNC)NC[C@H](NCCCCC1CCCCC1)C(C)C | i | i | i | i | i | 30.0 | i | i | i
Cc1ccc(-n2nnc(-c3nccs3)n2)cc1 | i | i | i | i | i | i | nt | nt | nt
C#CCOCCOCCOCCNc1nc(N2CCN(C(=O)[C@H]([C@@H](C)CC)n3cc([C@@H](N)CC(C)C)nn3)CC2)nc(N2CCN(C(=O)[C@H](CCCCN)n3cc([C@@H](N)CC(C)C)nn3)CC2)n1 | i | i | i | 151.0 | i | i | i | i | i
O=C(COC(=O)c1ccc(F)cc1F)NCc1ccc2c(c1)OCO2 | nt | nt | i | nt | nt | nt | nt | nt | nt
COc1ccc(Cl)cc1NC(=O)NC1CCCCC1 | i | 81[inhibitor] | i | i | i | i | i | i | i
COc1ccc(-c2nnc(SCc3nnc(-c4cccs4)o3)n2CC2CCCO2)cc1 (centres undefined) | i | 49[inhibitor] | i | i | i | i | i | i | i
CN1CCN(c2ccccc2NC(=O)c2ccc(-c3ccccc3)cc2)CC1 | i | i | i | i | i | i | nt | nt | nt
COc1cccc(C(=O)Nc2ccc(NC(C)=O)cc2)c1 | i | i | i | i | i | i | nt | nt | nt
CCN(CC)c1ccc(/C=N/Nc2ccccc2)c(O)c1 | i | i | i | 136.0 | i | i | i | i | i
COc1ccc(NC(=O)N(Cc2cc3cc(C)ccc3[nH]c2=O)CC2CCCO2)cc1 (centres undefined) | i | 130 | i | i | i | i | -4.0[inhibitor] | i | i
CN(c1ccc(C(=O)NCCSCc2ccco2)cc1)S(C)(=O)=O | i | i | i | i | i | i | nt | nt | nt
Cc1ccc(CC2S/C(=C(/C#N)C(=O)NCc3ccco3)N(c3ccccc3)C2=O)cc1 (centres undefined) | i | i | i | i | i | i | nt | nt | nt

Screens: PubChem BioAssay, several laboratories
